Laboratory results from PubChem BioAssay AID1863 (Southern Research Specialized Biocontainment Screening …, 2009).
In all, about 300,000 compounds went through this assay and about 480 (0.16%) were called active.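 The calls were made as follows: active = inhibition over 29.93%, a cutoff 3 SD above the screen mean, later confirmed by dose response; inconclusive = inhibition over 29.93% but no dose response follow-up; inactive = inhibition at most 29.93% or unconfirmed.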 Not all results are given here. Results with a measured potency or affinity are listed apart.

Test: PhoP-dependent GFP reporter repression – Salmonella Typhimurium, primary screen (AID 1863);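 also: 0% = low Mg2+ inducing control and 100% = high Mg2+ repressing control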
Conditions: S. Typhimurium PhoP-regulated promoter GFP reporter, 4 h; at 50 µM; hits give high values

inhibition, inactive:
Cc1ccc(NC(=O)C2(C)Cc3ccccc3C(=O)O2)cc1 (stereo unspecified) -8.33%
CC1CCN(CC(=O)Nc2cccc(C(=O)Nc3cccc(C(F)(F)F)c3)c2)CC1 0.24%
O=C(CNC(=O)c1ccccc1)Nc1cccc(C(F)(F)F)c1 -8.93%
O=C1CCN(N=Nc2cccc(Cl)c2)N1 -4.47%
COc1ccc(N2CCN(C(=O)CN(C3CCCCC3)S(C)(=O)=O)CC2)cc1 -3.93%
O=S(=O)(NCc1ccccc1)NCc1ccccc1F -1.32%
O=C(O)c1ccc(CNCc2ccccc2F)cc1 0.78%
Cc1csc(C(=O)O)c1NC(=O)c1c(Cl)cccc1Cl -3.3%
CCn1nc(C(=O)N2CCN(Cc3ccc4c(c3)OCO4)CC2)c2ccccc2c1=O -2.79%
CCn1cc(C(=O)N[C@H](C(=O)O)C(C)C)c(=O)c2cc3c(cc21)OCO3 25.9%
CCOC(=O)c1cn(CC)c2cc3c(cc2c1=O)OCO3 7.75%
CCn1ccc(=O)c2cc3c(cc21)OCO3 2.11%
Cn1c(SCC(=O)NC2CCCCC2)nnc1-c1cc2cc(Cl)ccc2o1 5.87%
CCC(=O)NC(c1cccs1)c1ccc2cccnc2c1O (stereo unspecified) 27%
CC(C)CC(=O)NC(c1cccs1)c1ccc2cccnc2c1O (stereo unspecified) 9.48%
O=C1OCc2cc(NC(=O)C3CCCO3)ccc21 (stereo unspecified) 13.1%
COc1ccc(Cc2nc3ccc(C(=O)N4CCC[C@H]4CO)cc3o2)cc1 -5.77%
Cc1ccc(C)c2c1[nH]c1ccccc12 -11.2%
COc1ccc2[nH]c3c(Cl)ncnc3c2c1 2%
COc1ccc2[nH]c3c(=S)nc[nH]c3c2c1 11.1%
Cc1cc2[nH]c3ccccc3c2c(C)n1 17.6%
Cc1ccc(C2(c3noc(CN(C)Cc4ccccn4)n3)CCCC2)cc1 1.51%
O=C(O)Cn1c(O)c(C2=c3ccccc3=NC2=O)sc1=O 3.25%
COc1cccc(N/C(N)=N/c2nc(C(F)(F)F)cc(C(F)(F)F)n2)c1 -1.8%
O=S1(=O)N=C(N/N=C/c2cccs2)c2ccccc21 0.95%
O=S1(=O)N=C(N/N=C/c2ccco2)c2ccccc21 11.7%
S=c1[nH]c2ccccc2n2c(=S)[nH]nc12 4.88%
O=c1[nH]c2ccccc2n2cnnc12 3.8%
C=CCn1c(SCC(=O)OCC)nc2cc(C(=O)NCc3ccco3)ccc2c1=O -4.98%
CCCn1nc(C(=O)OCC(=O)Nc2cccc(S(N)(=O)=O)c2)c2ccccc2c1=O -1.14%
Nc1[nH]nc2nc3ccccc3cc12 0.6%
Nc1c2ccccc2nc2ccccc12 20.8%
Nc1nc(-c2cccnc2)nn1C(=O)c1ccccc1Cl 0.52%
COc1ccc(-c2csc(NC(=O)COC(=O)c3ccco3)n2)cc1 5.57%
Cc1ccc(C(=O)OCC(=O)NC(=O)c2cccn2C)cc1[N+](=O)[O-] -12.8%
COCCCn1c(Cc2csc(Nc3ccc(F)cc3)n2)nnc1SCC(N)=O 0.4%
COc1ccc(/C(C)=N/NC(=O)CNC(=O)c2ccncc2)cc1 -0.07%
N=c1n(CC(=O)c2ccc([N+](=O)[O-])cc2)c2ccccc2n1Cc1ccc(Cl)cc1 25.9%
N=c1n(CC(=O)c2ccc([N+](=O)[O-])cc2)c2ccccc2n1Cc1ccccc1 39%
Cc1cc(C)n(C(=O)CNC(=O)c2ccc3c(c2)OCCO3)n1 -15.6%
CCO[C@@H]1OC(C(=O)N2CCCCCCC2)=C[C@H](c2cn(C(C)=O)c3ccccc23)[C@H]1CCCO -5.2%
COc1ccc(C)cc1-n1c(-c2ccncc2)n[nH]c1=S -9.19%
Cc1cccc(NC2=CC(=O)CC(C)(C)C2)c1C 2.2%
CC(C(=O)c1ccc(-c2ccccc2)cc1)[n+]1cccc(C(N)=O)c1 (stereo unspecified) 2.06%
CC(C(=O)c1ccc(Br)cc1)[n+]1cccc(NC(=O)c2ccccc2)c1 (stereo unspecified) -0.32%
O=C(C[n+]1cccc(CNC(=O)c2ccc(OC(F)F)cc2)c1)Nc1cccc(C(F)(F)F)c1 25.3%
O=C(C[n+]1cccc(CNC(=O)c2ccc(OC(F)F)cc2)c1)Nc1ccc(F)cc1 5.04%
CCOc1ccc(C(=O)NCC(=O)N2CCC3CCCCC3C2)cc1OCC (stereo unspecified) 7.73%
COc1cc(-c2nnc(SCC(=O)/C(C#N)=C(\C)N)o2)cc(OC)c1OC 0.61%
CN(CCCC[C@H](CNCc1ccc(-c2ccccc2)cc1)N1C[C@H](c2ccccc2)N(CCc2ccc(Cl)c(Cl)c2)C(=O)C1=O)Cc1ccc(-c2ccccc2)cc1 8.2%
CCOc1ccc(CCN2C(=O)C(=O)N([C@H](CCCN(C)Cc3ccccc3)CNCc3ccccc3)C[C@@H]2C(C)C)cc1 12.1%
CCc1ccc(N2C(=O)Nc3ccccc3C2(O)C(=O)N2CCN(c3ccccn3)CC2)cc1 (stereo unspecified) 10.3%
Cn1c(CSc2nc3ccccc3s2)nnc1SCC(=O)NCc1ccccn1 -6.01%
O=C1NN(c2ccccc2)C(=O)/C1=C/c1coc2ccccc2c1=O 8.22%
Cc1cc(/C=C2/C(=O)NN(c3ccccc3)C2=O)c(C)n1-c1ccc(O)cc1 -4.21%
CCOC(=O)C1=C(O)/C(=C/c2cccc(OC)c2O)N=C1C -9.18%
Cn1c(CCCNC(=O)c2cccs2)nc2ccccc21 -1.8%
Cc1ccc(NC(=O)c2ncc(Cl)c(Cl)c2Cl)cc1C 2%
Nc1cn(C2OC(CO)C(O)C2O)c(=O)[nH]c1=O (stereo unspecified) 3.77%
O=c1[nH]c(=O)n(C2OC(CO)C(O)C2O)cc1Br (stereo unspecified) 3.95%
Cc1cc(CNC(=O)c2cccnc2Cl)c2ccccc2n1 1.03%
